# Screen size: about 16,000 compounds; about 5,700 (36%) were called active. About 24% were inconclusive and are not listed. The call rests on the fitted dose curve; in most records, active means well fitted curve in the direction sought with a large enough effect; inconclusive means small, poorly fitted or top-dose-only effect, or effect the other way; inactive means no such curve, though single readings can be large or run the other way. This is one part of the list.
# Target: Cytochrome P450 1A2 (Homo sapiens) (UniProt P05177)
# Sequence (P05177 whole entry, looked up): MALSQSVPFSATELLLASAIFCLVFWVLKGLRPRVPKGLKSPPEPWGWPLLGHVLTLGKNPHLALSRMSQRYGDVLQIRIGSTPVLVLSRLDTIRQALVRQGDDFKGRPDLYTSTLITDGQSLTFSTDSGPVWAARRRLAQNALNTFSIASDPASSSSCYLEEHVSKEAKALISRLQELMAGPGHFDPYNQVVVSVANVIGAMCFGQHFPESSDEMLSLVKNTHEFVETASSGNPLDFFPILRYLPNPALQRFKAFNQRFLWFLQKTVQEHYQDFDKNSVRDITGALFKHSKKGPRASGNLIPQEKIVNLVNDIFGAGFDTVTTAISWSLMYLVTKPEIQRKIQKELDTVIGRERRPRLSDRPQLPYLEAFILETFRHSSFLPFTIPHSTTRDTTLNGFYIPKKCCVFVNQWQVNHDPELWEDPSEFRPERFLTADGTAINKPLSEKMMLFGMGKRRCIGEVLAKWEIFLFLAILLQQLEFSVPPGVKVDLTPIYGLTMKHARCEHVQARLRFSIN
# Assay: Cytochrome panel assay with activity outcomes
# Settings: recombinant CYP, pro-luciferin dealkylation, luminescence, p450-cyp1a2; series mostly up to 57.1 µM
# On the % scale 0 is the no-effect control and ±100 the full control effect.
SMILES,AC50,"activity, negative = inhibition"
O=C(O)[C@H]1[C@H](C(=O)O)[C@H](C(=O)O)C[C@@H]1C(=O)O,–,-9.47% [at 11.4 µM] (inactive)
Cc1ccnc(NS(=O)(=O)c2ccc(NC(=O)C3CCCNC3=O)cc2)n1 (configuration not stated),inactive,–
CO/N=C\[C@@H](C)[C@H](OCc1ccccc1)C(C)C,–,-4.31% [at 11.4 µM] (inactive)
CN(C)CCNS(=O)(=O)N(C)C,–,-3% [at 11.4 µM] (inactive)
O=c1c(-c2ccccc2)nc2cnc(N3CCOCC3)nc2n1-c1ccccc1,12600 nM (active),–
COc1cccc(/C=N/Nc2nc(N3CCCC3)nc(N3CCCC3)n2)c1O,2510 nM (active),–
CCN(c1ccc(NC(=O)COC(=O)c2ccc3ccccc3n2)cc1)C(C)C,2510 nM (active),–
O=S(=O)(c1ccccc1S(=O)(=O)N1CCCCC1)N1CCCCC1,inactive,–
CN(/C=C/C(=O)C(F)(F)F)Cc1ccccc1,inactive,–
COCC(=O)N1CCC2(CC1)CCN(c1ccccn1)CC2,inactive,–
CNC(=O)NC(=O)CSc1nnc(-c2ccco2)n1Cc1ccccc1,inactive,–
CCCCN1C(=O)C(NC(=O)C2CC2)(C(F)(F)F)C2=C1CC(C)(C)CC2=O (configuration not stated),inactive,–
COc1ccc(NC(=O)C2CC(=O)NC3=C2C(=O)CC(C)(C)C3)cc1 (configuration not stated),inactive,–
CS(=O)(=O)c1nc2ccccc2n1Cc1ccccc1,11200 nM (active),–
O=C(Nc1cccc(F)c1)N1CCC2(CCNCC2)CC1,inactive,–
CCc1ccc(C(CC(=O)c2ccc(Cl)cc2)C(=O)O)cc1 (configuration not stated),inactive,–
Clc1ccc(-c2nnc(-c3cccc4ccccc34)o2)cc1Cl,2000 nM (active),–
Cc1ccc(S(=O)(=O)N(C)c2cc(S(=O)(=O)N3CCC(C)CC3)c(C)cc2C)cc1,inactive,–
Cc1ccccc1NC(=O)CN1CCC(n2nnc3ccccc32)CC1,inactive,–
CN1CCN([C@@H](c2ccccc2)c2ccc(Cl)cc2)CC1,inactive,–
CNCCCC1c2ccccc2C=Cc2ccccc21,inactive,–
CS(=O)(=O)Nc1cccc(-c2nccc(Nc3ccc(F)cc3)n2)c1,126 nM (active),–
CCC/C=C(\CCC)C(NS(=O)(=O)c1ccc(C(F)(F)F)cc1)c1ccc(-c2ccccc2)cc1 (configuration not stated),inactive,–

SMILES,AC50,"activity, negative = inhibition"
COc1ccc(Oc2ncc3nc(-c4cn(C)c5ccccc45)c(=O)n(C4CC4)c3n2)cc1,12600 nM (active),–
O=c1oc2cc(Oc3ccc(C(F)(F)F)cc3[N+](=O)[O-])ccc2c2c1CCCC2,inactive,–
Fc1ccc(-c2cn3cc(C(F)(F)F)cc(Cl)c3n2)cc1,891 nM (active),–
COCCn1c(=O)c(-c2cccc(Cl)c2)nc2cncnc21,631 nM (active),–
COc1ccccc1-c1cncnc1NCCNC(C)=O,inactive,–
Cc1ccc(NC(=O)c2cc(NC(=O)CCCC(=O)O)ccc2Cl)cc1Cl,inactive,–
N[C@@H](Cc1cnc[nH]1)C(=O)O,inactive,–
CCN(CC)C(=O)c1cc2cc([N+](=O)[O-])ccc2s1,2000 nM (active),–
COc1ccc(C2C(C(=O)N3CCOCC3)c3ccccc3C(=O)N2c2ccc(OC)cc2)cc1 (configuration not stated),inactive,–
CCOc1ccc(OCC)c(-c2c(=O)n(OCc3ccccc3C(=O)OC)c3ccccc3[n+]2[O-])c1,inactive,–
COc1ccc(CN(CCN(C)C)c2ccccn2)cc1,inactive,–
CC(C)(C)NC[C@H](O)c1cc(O)cc(O)c1,inactive,–
O=C(N/N=C\c1ccc(Sc2ccccn2)o1)c1cccc(Br)c1,15800 nM (active),–
CC(=O)OC[C@@H]1O[C@@H](O/N=C2/C[C@@H](O)[C@@H](O)[C@@H]3[C@@H]4C(=O)N(C[C@@H]5CCCO5)C(=O)[C@H]4CC[C@H]23)[C@H](OC(C)=O)[C@H](OC(C)=O)[C@@H]1OC(C)=O,–,-5.84% [at 11.4 µM] (inactive)
O=C(Nc1cccc(-c2nc3ncccc3o2)c1)c1sc2ccccc2c1Cl,708 nM (active),–
CCN(CC)C[C@@H](O)c1ccc2ccc3ccccc3c2c1,794 nM (active),–
CCC(O)CNc1nc(-n2nc(C)cc2C)nc2sc3c(c12)CC(C)(C)OC3 (configuration not stated),14100 nM (active),–
COc1ccc(C(=O)Nc2ccc(C(=O)OCC(=O)c3ccccc3)cc2)cc1,inactive,–
Cc1ccccc1-n1nc2c(c1NC(=O)c1ccc(S(=O)(=O)N(C)C)cc1)CSC2,inactive,–
c1c[nH]c(CN2CCOCC2)n1,–,6.41% [at 11.4 µM] (inactive)
Cc1ccc(S(=O)(=O)N[C@H](C(=O)O)C(C)C)cc1,–,-11% [at 11.4 µM] (inactive)
CNc1oc(-c2cccs2)nc1C#N,2240 nM (active),–
Cc1nc2ccccc2n1CC(=O)N/N=C\C=C\c1ccccc1,5010 nM (active),–

SMILES,AC50,"activity, negative = inhibition"
N[C@H](C(=O)O)c1ccc(C(=O)O)cc1,inactive,–
Cc1ccc(CS(=O)(=O)CCC(=O)N2CCOCC2)cc1,inactive,–
CC(C)(C)C(=O)[C@H]([C@@H](c1ccccc1)N1CCOCC1)N1CCOCC1,–,-6.91% [at 11.4 µM] (inactive)
Cc1noc(C)c1-c1nc(N(C)C)c2ccccc2n1,39.8 nM (active),–
Cc1cc(C)c2c(-n3cccc3)nn(CC#N)c2n1,2510 nM (active),–
C(=N\Nc1nc(Nc2ccccc2)nc(N2CCOCC2)n1)/c1c[nH]c2ccccc12,10000 nM (active),–
COc1cc(/C=C(/NC(=O)c2ccccc2Cl)C(=O)O)cc(OC)c1OC,inactive,–
c1cncc(CNc2nc(-c3ccoc3)nc3ccccc23)c1,398 nM (active),–
Cc1noc(C)c1-c1nc(Nc2ccc(F)cc2)c2ccccc2n1,251 nM (active),–
Cc1noc(C)c1-c1ccc2ncnc(N3CCN(C)CC3)c2c1,12600 nM (active),–
CC1CCCC(NC(=O)C2CCN(S(=O)(=O)N3CCOCC3)CC2)C1C (configuration not stated),inactive,–
Nc1nc(-c2cccc([N+](=O)[O-])c2)cc(-c2cc(-c3cccc([N+](=O)[O-])c3)nc(N)n2)n1,–,0.313% [at 2.29 µM] (inactive)
CCN1C(=O)N[C@@H](c2ccccc2)C1=O,–,-16.1% [at 25.6 µM] (inactive)
COC(=O)c1ccccc1NC(=O)c1ccc(Cn2cc(Cl)cn2)o1,1580 nM (active),–
CN(C(=O)C(Cl)Cl)c1ccc(OC(=O)c2ccco2)cc1,–,-3.35% [at 25.6 µM] (inactive)
Cc1ccc(-c2c3c(nc4sc(C(N)=O)c(N)c24)CCC3)cc1,3550 nM (active),–
c1ccc(CNc2ncnc3ccc(-c4ccc5c(c4)OCO5)cc23)cc1,200 nM (active),–
Cc1ncc([N+](=O)[O-])n1CCO,inactive,–
CC(=O)OC[C@@H]1O[C@@H](O/N=C2/C[C@@H](O)[C@@H](O)[C@@H]3[C@@H]4C(=O)N(C(C)(C)C)C(=O)[C@H]4CC[C@H]23)[C@H](OC(C)=O)[C@H](OC(C)=O)[C@@H]1OC(C)=O,–,-2.28% [at 11.4 µM] (inactive)
N#Cc1cccc(-c2nc3cnc(Oc4cccc(Cl)c4)nc3n(C3CC3)c2=O)c1,2510 nM (active),–
Cc1cc(N2CCN(C)CC2)nc2ccc(NC(=O)CCC(=O)NCc3ccco3)cc12,1260 nM (active),–
Nc1nc(=O)c2[nH]cnc2n1O,–,-12.4% [at 11.4 µM] (inactive)
CCCCN(C(=S)Nc1ccccc1)C1CCS(=O)(=O)C1 (configuration not stated),inactive,–

SMILES,AC50,"activity, negative = inhibition"
CC1(C)Cc2c(sc3nc(-c4ccccc4)n(N)c(=O)c23)CO1,7080 nM (active),–
COC(=O)C/C=C\[C@@H](C)[C@@H](/C=N\OC[C@@H](O)COCc1ccco1)NS(=O)(=O)c1ccc(C)cc1,–,3.98% [at 11.4 µM] (inactive)
COc1ccc(NC(=O)N2CC3(CCN(C(=O)c4csnn4)CC3)C2)cc1,inactive,–
C/C(CCN1CCc2nc(-c3ccccc3)c(-c3ccccc3)cc2C1)=N\O[C@@H](C)CN1CCCCc2nc(C)c(C)cc21,–,-10.7% [at 11.4 µM] (inactive)
Cc1cc(C)c(C#N)c(SCS(=O)c2ccc(C(C)(C)C)cc2)n1 (configuration not stated),20000 nM (active),–
CCOC(=O)c1[nH]c2cc(OC)c(OC)cc2c1NC(=O)c1ccc2c(c1)OCO2,2240 nM (active),–
CN(C)c1ccc(-c2cc(NCc3ccccc3)ncn2)cc1,1000 nM (active),–
Cc1cc(C(F)(F)F)n2nc(-c3cnn(C)c3C(F)(F)F)cc2n1,1120 nM (active),–
Cc1cc(C)nc(Nc2n[nH]c(-c3cccc4ccccc34)n2)n1,4470 nM (active),–
Cn1c(-c2sccc2OCc2ccccc2)n[nH]c1=S,355 nM (active),–
COc1ccccc1-c1cncnc1N(C)Cc1ccco1,15800 nM (active),–
CS(=O)(=O)N1CCC2(CC1)CN(C(=O)Nc1cccc(C#N)c1)C2,inactive,–
O=C(NCc1ccc(F)cc1)C(c1ccncc1)N(C(=O)c1csnn1)C1CC1 (configuration not stated),inactive,–
S=C(Nc1ccc2c(c1)Cc1ccccc1-2)Nc1ccc2c(c1)Cc1ccccc1-2,200 nM (active),–
O=C(O)[C@@H]1[C@H](C(=O)O)[C@H]2C(=O)C=C[C@H]1N2Cc1ccccc1,–,-3.91% [at 2.29 µM] (inactive)
O=C(Cn1cc(C(=O)c2ccco2)c2ccccc21)NCc1ccco1,11200 nM (active),–
CCOC(=O)c1[nH]c2cc3c(cc2c1NC(=O)CN1CCc2ccccc2C1)OCO3,2820 nM (active),–
CSC1=N/C(=C\c2ccc(C)cc2)C(=O)S1,2820 nM (active),–
O=C(Nc1cc(Sc2ccccn2)cc([N+](=O)[O-])c1)c1ccc([N+](=O)[O-])cc1,3160 nM (active),–
C[C@@]1(O)CCOC(=O)C1,inactive,–
CC(=O)c1ccc(OC(=O)C2c3ccccc3Oc3ccccc32)cc1,4470 nM (active),–
COCCN1C(=O)c2ccccc2C(C(=O)Nc2ccc3c(c2)OCCO3)C1c1ccc(F)cc1 (configuration not stated),inactive,–
CC(=O)NN1C(=O)c2ccc(Oc3ccc([N+](=O)[O-])cc3)cc2C1=O,inactive,–

# Source: PubChem BioAssay AID1851 (National Center for Advancing Translational Sciences (NCATS), 2009)
